Key:
Assay in all cases: PBM binding z-score (relative to random genomic background probes); higher = stronger binding; sequences stand for … in GC…GCGATTGACAGCGTAGAATGAAGG
[1] = test system: PPARg:RXRa DBDmut IVT, anti-RXR (DBD mutation: RXRa K156A/R161A, NR concentration 270 nM, RXRa partner concentration 90 nM)
Method in brief: (§1)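 Antibodies against each partner of ligand-free nuclear receptor dimers (one per run) detected binding on custom Agilent 4×180K protein-binding microarrays after 1 h incubation. The double-stranded probes had 34-nt variable regions carrying direct-repeat seeds, single-nucleotide variants, half-site ablations and random human genomic background sequences. Binding z-scores, from regression-normalized fluorescence, use the random background probes as reference.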

[2] = test system: PPARg:RXRa IVT, anti-PPARg (NR concentration 270 nM, RXRa partner concentration 90 nM)
Method in brief: as §1

[3] = test system: PPARg DBDmut:RXRa IVT, anti-PPARg (DBD mutation: PPARg1 K132A/R137A, NR concentration 270 nM, RXRa partner concentration 90 nM)
Method in brief: as §1

[4] = test system: PPARg DBDmut IVT, anti-PPARg (DBD mutation: PPARg1 K132A/R137A, NR concentration 270 nM)
Method in brief: as §1

[5] = test system: PPARg homodimer (NR concentration 180 nM)
Method in brief: as §1

[6] = test system: PXR:RXRa (NR concentration 270 nM, RXRa partner concentration 90 nM)
Method in brief: as §1

[7] = test system: PXR homodimer (NR concentration 270 nM)
Method in brief: as §1

[8] = test system: RARa:RXR (NR concentration 270 nM, RXRa partner concentration 90 nM)
Method in brief: as §1

[9] = test system: RARa homodimer (NR concentration 270 nM)
Method in brief: as §1

[10] = test system: RARb:RXRa (NR concentration 270 nM, RXRa partner concentration 90 nM)
Method in brief: as §1

[11] = test system: RARb homodimer (NR concentration 270 nM)
Method in brief: as §1

[12] = test system: RARg:RXRa (NR concentration 270 nM, RXRa partner concentration 90 nM)
Method in brief: as §1

[13] = test system: RARg homodimer (NR concentration 270 nM)
Method in brief: as §1

[14] = test system: RXRa DBDmut IVT, anti-RXR (DBD mutation: RXRa K156A/R161A, NR concentration 90 nM)
Method in brief: as §1

[15] = test system: RXRa homodimer (NR concentration 180 nM)
Method in brief: as §1

[16] = test system: THRa:RXRa (NR concentration 90 nM, RXRa partner concentration 90 nM)
Method in brief: as §1

[17] = test system: THRa homodimer (NR concentration 90 nM)
Method in brief: as §1

[18] = test system: VDR homodimer (NR concentration 270 nM)
Method in brief: as §1

Sequence | PBM binding z-score [1] | PBM binding z-score [2] | PBM binding z-score [3] | PBM binding z-score [4] | PBM binding z-score [5] | PBM binding z-score [6] | PBM binding z-score [7] | PBM binding z-score [8] | PBM binding z-score [9] | PBM binding z-score [10] | PBM binding z-score [11] | PBM binding z-score [12] | PBM binding z-score [13] | PBM binding z-score [14] | PBM binding z-score [15] | PBM binding z-score [16] | PBM binding z-score [17] | PBM binding z-score [18]
CCGACTGGGGCAAGTTTACCATAACGCACAGCCA | 3.19 | 2.78 | -0.473 | -0.469 | 0.332 | -0.0221 | 0.029 | 0.0414 | 0.4 | 1.02 | 0.697 | 0.446 | 0.667 | 0.533 | 0.261 | -0.0579 | -0.484 | 0.132
ACTAGTTAGTCAGCTGAGGTCACACACAATTCGG | 0.771 | 2.31 | 0.856 | 0.622 | 2.26 | 5.14 | 1.6 | 5.01 | 1.35 | 3.3 | 4.4 | 3.65 | 3.31 | 1.91 | 4.01 | 4.76 | 5.46 | 3.81
CGTCAAAGTTCAACTAAGGTAACGTAGAGCACGC | 0.564 | 2.32 | 0.885 | 0.785 | 3.17 | 5.54 | 3.81 | 4.57 | 1.67 | 5.24 | 4.06 | 6.15 | 6.74 | 4.65 | 5.34 | 5.11 | 1.86 | 3.92
ACTCAAAGTTCACTAGGTAACGTAAGATTCAGCT | 3.09 | 4.19 | 1.81 | 1.14 | 3.86 | 4.2 | 3.09 | 3.17 | 3.01 | 4.95 | 3.65 | 4.84 | 5.79 | 4.63 | 3.51 | 2.22 | 0.585 | 4.45
CAAACTAGGTCACGAAAGGTCCAAGTCGAATGAC | 8.4 | 9.01 | 1.98 | 0.788 | 2.59 | 3.32 | 0.339 | 3.32 | 1 | 4.51 | 3.73 | 5.23 | 5.73 | 1.55 | 4.45 | 3.87 | 1.39 | 1.55
ACAGACTGGTGATGAAGGTAACTCAGGCTATCAT | -0.615 | -0.401 | 0.194 | -0.143 | -0.6 | -0.651 | -0.0629 | -0.424 | 0.115 | -0.396 | -0.356 | -0.329 | 0.0364 | -0.417 | -0.393 | 0.478 | -0.264 | -0.921
ATACCAAGGTGATTGTGAGGTCGTTGATACTAAC | 0.693 | 1.27 | 0.771 | 0.654 | 1.27 | 3.13 | 2.05 | 2.22 | 0.72 | 1.41 | 2.03 | 2.19 | 1.08 | 1.27 | 1.59 | 3.66 | 2.94 | 3.33
TATACAGGGTCAAAGGCCAGATTACGAATGTCGA | 2.17 | 4.84 | 2.19 | 3.09 | 2.87 | 4.54 | 0.853 | 6.01 | 1.67 | 4.43 | 3.49 | 5.72 | 4.99 | 3.29 | 6.99 | 3.6 | 0.972 | 2.54
CCTGCTAGATCATGGTCAGCTAATCTACAGTATG | 0.393 | -0.546 | -0.661 | -0.698 | -0.74 | -0.448 | -0.524 | -0.328 | -0.726 | -0.0385 | -0.429 | -0.127 | 0.142 | 0.516 | -0.185 | -0.68 | -1.23 | -0.86
CTTAGCAGGCCAATCTGGGTCACTCAAGGCTTGA | 4.54 | 5.41 | 1.49 | -0.595 | 0.867 | 0.661 | -0.63 | 1.8 | -0.332 | 1.46 | 2.2 | 0.952 | 1.3 | 0.294 | 0.782 | 3.77 | 0.497 | -0.119
GATACCGGGTCAGCTAGAGGCCAGAGTATGGAAA | 0.693 | 2.49 | -0.62 | -0.769 | 1.94 | 2.41 | -0.56 | 3.53 | -0.152 | 3.28 | 2.63 | 5.9 | 3.71 | -0.115 | 2.83 | 2.64 | 0.0916 | -0.166
CAAACTAGGTCCCAGAGGTCAAAGTCCGTGCGTA | 4.19 | 4.68 | 1.03 | 0.477 | 2.64 | 5.55 | 2.66 | 5.68 | 1.33 | 3.8 | 4.35 | 5.07 | 4.38 | 2.04 | 5.62 | 3.67 | 1.58 | 3.87
CCTATTAGTTGACCATAAGGGCAAACGAAGCTCG | 0.266 | 0.555 | 0.151 | 0.588 | 1.58 | 0.75 | 0.863 | 1.02 | 1.31 | 1.52 | 1.93 | 1.48 | 1.31 | 0.782 | 0.751 | 1.72 | 1.08 | 1.01
CGTCCAAGGTCATCGGAGGTCAGTGAAGACAGAT | 3.14 | 4.14 | 0.99 | 1.08 | 6.99 | 7.33 | 7.36 | 6.63 | 3.02 | 5.5 | 5.43 | 7.31 | 7.72 | 4.24 | 6.83 | 5.45 | 3.48 | 5.07
TCTAGCAGGCCAGAGGGTCACACAAGAGGTACGG | 1.19 | 1.38 | -0.514 | -0.172 | 1.57 | 2.37 | -0.42 | 3.44 | 0.0542 | 2.62 | 3.1 | 3.52 | 3.05 | 0.175 | 4 | 2.25 | 0.165 | 0.773
GGAAGGAGGGCAAGTTGATAGCAGAGTTTGATGG | 3.75 | 3.16 | 0.411 | 0.837 | 2.03 | 1.44 | 2.2 | 0.685 | 1.5 | 2.54 | 2.04 | 1.51 | 1.88 | 0.971 | 0.655 | 1.08 | 1.12 | 2

Reference: the supplement of paper PMC6555819
